Experimental findings from PubChem BioAssay AID720533 (National Center for Advancing Translational Sciences (NCATS), 2013) are described below.

Several values for one entry are separate records, joined by “and”; a condition that tells them apart may be missing. Equal entries are not always repeated. Hit rate of the full screen: of about 18,000 compounds, about 750 (4.2%) were called active. Entries that show only a call come without a potency. Inconclusive results (about 13%) are left out. Calls come from the whole dose curve; tested in HEK293 cells. This excerpt belongs to a sample that is enriched for actives. The source holds several records for some structures; these can differ, active in one and inactive in another.
Potency is the fitted concentration of half-maximal effect.

This assay in a line: qHTS for Inhibitors of binding or entry into cells for Lassa Virus. To be noted: Lassa virus pseudotyped entry inhibition, cell-based qHTS; series mostly up to 49.2 µM.
As to `COC1=C[C@H](C(=O)NCCNC(C)=O)[C@H](C)[C@@H](c2ccccc2)CC1=O`, the activity change, negative = inhibition is -0.439% [at 8.59 µM] (inactive).

Turning to `C[C@@H]1O[C@@H](OC[C@H]2O[C@@H](Oc3cc(O)c4c(c3)O[C@H](c3ccc(O)c(O)c3)CC4=O)[C@H](O)[C@@H](O)[C@@H]2O)[C@H](O)[C@H](O)[C@H]1O`, the activity change, negative = inhibition result was “inactive”.

Take `C[C@@H]1CC[C@H]2C(=O)N(Cc3ccc(Cl)cc3)C[C@@H](O)CN2[C@@H]1c1cccc(Br)c1`: the activity change, negative = inhibition is 6.98% [at 8.59 µM] (inactive).

`O=C1C2=C(C(=O)c3ccccc31)[C@H]1O[C@](CCCCN3C(=O)c4ccccc4C3=O)(Cc3c1ccc1ccccc31)O2`: the activity change, negative = inhibition is 10.1% [at 8.59 µM] (inactive).

On to `C[C@H]1Cc2c(COc3ccccc3)nc3c(c2CO1)CN(C(=O)Nc1cccc(C#N)c1)CC3`, for which the activity change, negative = inhibition was -15.7% [at 8.59 µM] (inactive) and -11.7% [at 8.59 µM] (inactive).

For the compound `CC[C@H](C)[C@H](NC(=O)[C@@H](N)CCC(=O)O)C(=O)N[C@@H](CC(C)C)C(=O)N[C@@H](CC(=O)O)C(=O)N[C@H](C(=O)N1CCC[C@H]1C(=O)N[C@@H](CO)C(=O)N[C@H](C(=O)O)[C@@H](C)O)C(C)C`, the activity change, negative = inhibition result was “inactive”.

Consider `CC(=O)Oc1c2c(c3c(c1CC=C(C)C)O[C@@]14C(=CC5CC1C(C)(C)OC4(C/C=C(\C)C(=O)O)C5=O)C3=O)OC(C)(CCC=C(C)C)C=C2` (some centres not stated), for which the Potency is 6.31 µM (active).

Consider `O=c1c(CN2CCOc3ccc(CN4CCC(Oc5cccnc5)CC4)cc3C2)coc2ccccc12`, for which the activity change, negative = inhibition entry was “inactive”.

For `O=C(/C=C/c1ccccc1)c1ccccc1O`, the activity change, negative = inhibition result was “inactive”.

For the compound `Cc1cc2oc(=O)cc(-c3ccccc3)c2c(C)c1/C=C/c1ccc(F)cc1`, the activity change, negative = inhibition entry was “inactive”.

Take `CCCCN1C[C@H](c2ccc(Br)cc2)[C@@H](CC(=O)Nc2ccc(Br)cc2)C1=O`: the activity change, negative = inhibition result is “inactive”.

For `COc1ccc(C[C@H](N)C(=O)N[C@@H]2[C@H](O)[C@H](n3cnc4c(N(C)C)ncnc43)O[C@@H]2CO)cc1`, the Potency is 2.51 µM (active).

For the compound `CCCCCCCC/C=C\CCCCCCCC(=O)OC[C@H](CO)OC(C)=O`, the activity change, negative = inhibition result is “inactive”.

Regarding `O=C(O)C1=CCCN(CCON=C(c2ccccc2)c2ccccc2)C1`, the activity change, negative = inhibition entry was “inactive”.

Regarding `C[C@H]1Cc2c(-c3ccccc3)nc3c(c2CO1)CN(S(=O)(=O)c1ccc(Cl)c2nonc12)CC3`, the activity change, negative = inhibition was -12.5% [at 8.59 µM] (inactive).

As to `COc1cc(=O)n2c(c1C(=O)NC(C)c1ccco1)CCN(C(=O)c1cn3ccc(C)cc3n1)CC2` (configuration not stated), the activity change, negative = inhibition result was “inactive”.

As to `COc1ccc(-n2c(CNC(=O)c3cc(C(F)(F)F)ccc3Cl)nnc2SC)cc1`, the activity change, negative = inhibition entry is “inactive”.

Take `C#C[C@]1(OC(=O)CCCCCC)CC[C@H]2[C@@H]3CCC4=CC(=O)CC[C@@H]4[C@H]3CC[C@@]21C`: the Potency is 31.6 µM (active).

Turning to `C[C@@]12CC[C@H]3[C@@H](CC[C@]4(O)C[C@H](O)CC[C@@]34C=O)[C@]1(O)CC[C@@H]2C1=CC(=O)OC1`, the Potency is 1.26 µM (active).

With `CNCC[C@H](Oc1ccc(C(F)(F)F)cc1)c1ccccc1`, the Potency entry was “inactive and 28.2 µM (active)”.

Regarding `COC(=O)C1=C(C)N(Cc2ccccc2)C(=NCCc2ccccn2)NC1c1cccc(C(F)(F)F)c1` (configuration not stated), the activity change, negative = inhibition was -11.6% [at 8.59 µM] (inactive).

As to `CC(C)(O)CCC(O)[C@@](C)(O)C1CC[C@]2(O)C3=CC(=O)C4CC(O)C(O)C[C@]4(C)C3CC[C@]12C` (some centres not stated), the activity change, negative = inhibition entry was “inactive”.

Take `CC(C)C[C@@H](CC(=O)N[C@@H](CCC(=O)O)CC(=O)O)NC(=O)[C@@H]1CCCC[C@H]1NC(=O)C[C@@H](NC(=O)C[C@H](Cc1c[nH]c2ccccc12)NC(=O)[C@@H]1CCCC[C@H]1N)C(C)C`: the activity change, negative = inhibition result was “inactive”.

On to `CN[C@@H]1[C@@H](O)[C@@H](O[C@@H]2[C@H](O)[C@H](O[C@H]3OC(CN)=CC[C@H]3N)[C@@H](N)C[C@H]2N)OCC1(C)O` (some centres not stated), for which the activity change, negative = inhibition entry was “inactive”.

For `Cc1ccc(/C(=C/CN2CCCC2)c2ccccn2)cc1`, the activity change, negative = inhibition result was “inactive”.

Consider `CCCCC[C@H](O)/C=C/[C@@H]1[C@@H](CC(=O)CCC(=O)O)[C@@H](O)C[C@H]1O`, for which the activity change, negative = inhibition result is “inactive”.

Consider `CC(=O)OCC(COC(C)=O)OC(C)=O`, for which the activity change, negative = inhibition entry was “inactive”.

On to `COc1cc(C(=O)N2CCOCC2)cc(OC)c1OC`, for which the activity change, negative = inhibition entry was “inactive”.

With `CC(=O)OCC(=O)[C@@]1(O)CCC2C3CCC4=CC(=O)CC[C@@]4(C)[C@]3(F)C(O)C[C@]21C` (some centres not stated), the activity change, negative = inhibition result is “inactive”.

Turning to `COC(C)C(C(=O)OCC1=CCN2CC[C@H](O)[C@@H]12)C(C)C` (some centres not stated), the activity change, negative = inhibition entry was “inactive”.

`CN1CCCC1CCO[C@@](C)(c1ccccc1)c1ccc(Cl)cc1` (some centres not stated): the Potency was 12.6 µM (active).

In the case of `O=C(NCC1Cc2cc(F)cc(-c3cnccn3)c2O1)C1COc2ccccc2O1` (configuration not stated), the activity change, negative = inhibition result is “inactive”.

For `CC[C@]1(O)C[C@@H]2CN(CCc3c([nH]c4ccccc34)[C@@](C(=O)OC)(c3cc4c(cc3OC)N(C)[C@H]3[C@@](O)(C(=O)OC)[C@H](OC(C)=O)[C@]5(CC)C=CCN6CC[C@]43[C@@H]65)C2)C1`, the Potency result is “inactive and 22.4 µM (active)”.

Regarding `CCCCC/C=C\C/C=C\CCCCCCCCCC(=O)NCC(=O)O`, the activity change, negative = inhibition result was “inactive”.

`CCCCN1CC(COCc2ccccc2)OCCS1(=O)=O` (configuration not stated): the activity change, negative = inhibition entry is “inactive”.

In the case of `CCC1CN(CCNC(=O)c2cccc(C)n2)Cc2cc(OC)ccc2O1` (configuration not stated), the activity change, negative = inhibition result was “inactive”.

`Cc1cccc(CNc2ccnc(-c3cccnc3)n2)c1`: the activity change, negative = inhibition result is “inactive”.

Regarding `COC(=O)[C@H](CC(C)C)NS(=O)(=O)c1c(F)cccc1F`, the activity change, negative = inhibition entry was “inactive”.

For the compound `O=C(Nc1ccc(O)cc1)c1ccccc1O`, the activity change, negative = inhibition result was “inactive”.

Turning to `Oc1c(Cl)cc(Cl)c(Cl)c1Cc1c(O)c(Cl)cc(Cl)c1Cl`, the Potency is 6.31 µM (active).

Turning to `CC1C(O)CC2C(C(=O)O)=CO[C@@H](O[C@H]3OC(CO)C(O)C(O)C3O)C21` (some centres not stated), the activity change, negative = inhibition entry is “inactive”.

For `CC[C@H](C)[C@H](NC(=O)[C@H](CCCNC(=N)N)NC(=O)[C@H](CCCNC(=N)N)NC(=O)[C@H](CC(C)C)NC(=O)[C@H](Cc1ccccc1)NC(=O)CNC(=O)CNC(=O)[C@@H](N)Cc1ccc(O)cc1)C(=O)N[C@@H](CCCNC(=N)N)C(=O)N1CCC[C@H]1C(=O)N[C@@H](CCCCN)C(=O)N[C@@H](CC(C)C)C(=O)N[C@@H](CCCCN)C(=O)N[C@@H](Cc1c[nH]c2ccccc12)C(=O)N[C@@H](CC(=O)O)C(=O)N[C@@H](CC(N)=O)C(=O)N[C@@H](CCC(N)=O)C(=O)O`, the activity change, negative = inhibition entry was “inactive”.

Consider `CCCCCCCC1=Cc2ccc(F)cc2C(C(C(=O)OC)C(=O)OC)N1C(=O)OC` (configuration not stated), for which the activity change, negative = inhibition entry was “inactive”.

For the compound `CCn1ccnc1C[C@@H]1COc2ccccc2O1`, the activity change, negative = inhibition result is “inactive”.

`Nc1ncnc2c1ncn2C1CC(O)C(CO)O1` (configuration not stated): the activity change, negative = inhibition entry is “inactive”.

Take `O=C(C1CCCCC1)N1C[C@H](O)[C@H](n2cc(-c3ccc(F)cc3)nn2)C[C@@H]1c1ccccc1`: the activity change, negative = inhibition result was “inactive”.

Turning to `O=C(Nc1cccc(C(F)(F)F)c1)c1cc(Br)cc(Br)c1O`, the Potency was 3.98 µM (active).

Take `CC(C)NC[C@H](O)c1ccc2ccccc2c1`: the activity change, negative = inhibition result is “inactive”.

Consider `COC(=O)c1ccccc1-c1cc(C)cc2c1OC(CNC(=O)C1CCOC1)C2` (configuration not stated), for which the activity change, negative = inhibition result is “inactive”.

For `C=CCOC(=O)C(=C)C`, the activity change, negative = inhibition result is “inactive”.

Turning to `CCC1CN(CCNC(=O)c2ccsc2)Cc2cc(OC)ccc2O1` (configuration not stated), the activity change, negative = inhibition entry is “inactive”.

Turning to `CN1CCC[C@@H]1CCO[C@](C)(c1ccccc1)c1ccc(Cl)cc1`, the activity change, negative = inhibition was -29.2% [at 17.8 µM] (inactive).

As for `COc1ccc(NC(=O)C[C@H]2C(=O)N(CCc3ccccc3)C[C@@H]2C)cc1`, the activity change, negative = inhibition entry was “inactive”.

For `Cc1ccc(-c2ccnc(-n3ncc(C(=O)N(C)Cc4cccc5ncccc45)c3C3CC3)n2)o1`, the activity change, negative = inhibition entry was “inactive”.

Turning to `CO[C@H]1[C@@H](O)[C@H](N)[C@@H](O[C@H]2O[C@H]([C@H](C)N)CC[C@H]2N)[C@H](O)[C@@H]1N(C)C(=O)CN`, the activity change, negative = inhibition result is “inactive”.

As to `NCCCNCCCCN(CCCN)/[N+]([O-])=N/O`, the activity change, negative = inhibition result was “inactive”.

In the case of `CCCCCCc1cc2cc(OC)c(OC)cc2c2c(C(=O)OC)c(C(=O)OC)c(C(=O)OC)n12`, the activity change, negative = inhibition was -14.4% [at 8.59 µM] (inactive).

Turning to `CCC1(C2CCN(Cc3cccnc3)CC2)NC(=O)N(CC2COc3ccccc3O2)C1=O` (configuration not stated), the activity change, negative = inhibition result was “inactive”.

Regarding `OCCN1CCN(CC/C=C2\c3ccccc3Sc3ccc(C(F)(F)F)cc32)CC1`, the activity change, negative = inhibition entry is “inactive”.

On to `CC(C)(Cc1c[nH]c2ccc(Cl)cc12)NCCOc1ccccc1OCC1CC1`, for which the Potency was 28.2 µM (active).

`CC[C@@]12C=C(/C=C/c3ccccc3)[C@](CC)(C1)[C@H](c1ccccc1)CC2=O`: the activity change, negative = inhibition result was “inactive”.

Turning to `C=C(CCN1C=C(C(=O)OCC)C(c2ccccc2)NC1=O)OC` (configuration not stated), the activity change, negative = inhibition is -11% [at 8.59 µM] (inactive).

As for `C=C1/C(=C\C=C2\CCCC3(C)C2CCC3C(C)/C=C/C(O)C2CC2)CC(O)CC1O` (configuration not stated), the Potency was 10 µM (active).

On to `N#Cc1c(Cl)c(Cl)c(Cl)c(C#N)c1Cl`, for which the Potency is 2.24 µM (active).

On to `COc1ccc(O[C@H]2C=C[C@@H](c3ccccc3)O[C@H]2CON=C[C@@H](C)[C@H](OCc2ccccc2)C(C)C)cc1`, for which the activity change, negative = inhibition was -25.5% [at 8.59 µM] (inactive).

With `COC(=O)C(C(=O)OC)[C@@H](NC=O)c1ccccc1`, the activity change, negative = inhibition result is “inactive”.

On to `O=c1cc(-c2ccc(O)cc2)oc2c([C@@H]3O[C@H](CO)[C@@H](O)[C@H](O)[C@H]3O)c(O)cc(O)c12`, for which the activity change, negative = inhibition result was “inactive”.

For the compound `Cc1cccc(CNC(=O)c2cnn(-c3nccc(-c4ccccc4F)n3)c2C2CC2)n1`, the activity change, negative = inhibition result was “inactive”.

As to `Oc1ccc(Cl)c2c1CCC2`, the activity change, negative = inhibition entry is “inactive”.

Regarding `COc1ccc(-c2c(C)cc3oc(=O)cc(-c4ccccc4)c3c2C)cc1F`, the activity change, negative = inhibition result was “inactive”.

Consider `Nc1nc2[nH]c(=O)c(=O)[nH]c2c(=O)[nH]1`, for which the activity change, negative = inhibition entry was “inactive”.

Turning to `CCc1noc(C)c1C(=O)NCCN1Cc2cc(OC)ccc2OC(CC)C1` (configuration not stated), the activity change, negative = inhibition entry was “inactive”.

`COC(=O)C12C[C@H](C)C3C(C)C(c4ccccc4C31)N2C(=O)C(F)(F)F` (some centres not stated): the activity change, negative = inhibition was 4.09% [at 8.59 µM] (inactive).

Regarding `O=c1cc(CN2CCCCCCC2)c2c(ccc3ccccc32)o1`, the activity change, negative = inhibition entry was “inactive”.

`CN(Cc1cccc2ncccc12)C(=O)c1cnn(-c2nccc(-c3ccccc3F)n2)c1C1CC1`: the Potency is 12.6 µM (active).

On to `CCS(=O)(=O)N(C)[C@@H]1c2cc(C#N)ccc2OC(C)(C)[C@H]1O`, for which the activity change, negative = inhibition entry is “inactive”.

Take `CCOC(=O)Cn1c(=O)sc2cccc(Cl)c21`: the activity change, negative = inhibition result is “inactive”.
